PubChem BioAssay (NCATS)
Several values for one entry are separate records, joined by “and”; a condition that tells them apart may be missing. Identical values can stand only once. Unmarked numbers belong to inactive results. Records with an inconclusive call do not appear. A call without a number means that no potency is given here. Activity calls are given as the source filed them. Unless noted, the rule behind the calls is not given here.

Tested on: not listed separately
Assay: qHTS assay for cell viability of the p53RE-bla HCT-116 cell line (AID 743292; active = well fitted cell-killing curve with a large enough effect; note: nearly all actives have a fitted effect of over 55% in size)
Settings: p53RE-bla HCT-116 viability, ATP luminescence, 16 h; series mostly up to 95 µM
Method in brief: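 Luminescent ATP quantitation (CellTiter-Glo) served as the viability read-out; reagent was added after 16 h compound exposure at 37 C and read after 30 min at room temperature. Cells: p53RE-bla HCT-116, 4,000 per well.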
With `N#Cc1ccccc1` the Potency was “inactive”. With `c1ccc2c(c1)Oc1ccccc1S2` the Potency was “inactive”. With `CC(=O)CCc1ccccc1` the Potency was “inactive”. In the case of `Cc1ccc(Cl)cc1`, the Potency is reported as “inactive”. For `CCCCCNCCCCC`, the Potency was “inactive”. In the case of `Cc1ccc(Br)cc1`, the Potency is reported as “inactive”. With `c1ccsc1` the Potency was “inactive”. In the case of `Cc1ccc2oc(=O)ccc2c1`, the Potency is reported as “inactive”. In the case of `CC(C)=CCl`, the Potency is reported as “inactive”. In the case of `Cc1ccco1`, the Potency is reported as “inactive”. In the case of `CC(=O)CC(C)C`, the Potency is reported as “inactive”. For `ON=C1CCCCC1`, the Potency was “inactive”. With `CC(=O)Nc1ccc(C)cc1` the Potency was “inactive”. In the case of `O=C1CCC(=O)O1`, the Potency is reported as “inactive”. For `COc1ccc(N)c(C)c1`, the Potency was “inactive”. With `C=Cc1ccc(C=C)cc1` the Potency was “inactive”. With `CC(C)=CCC/C(C)=C/C=O` the Potency was “inactive”. With `Cc1cc(C)c(N)cc1C` the Potency was “inactive”. In the case of `CCCCCCCN`, the Potency is reported as “inactive”. In the case of `c1ccc2[nH]cnc2c1`, the Potency is reported as “inactive”. In the case of `CC(C)C=O`, the Potency is reported as “inactive”. For `CCNc1ccccc1`, the Potency was “inactive”. In the case of `COC(=O)CS`, the Potency is reported as “inactive”. For `COC(=O)CCC(=O)OC`, the Potency was “inactive”. With `ICCc1ccccc1` the Potency was “inactive”. For `CC(C=O)Cc1ccc(C(C)(C)C)cc1` (configuration not stated), the Potency was “inactive”. In the case of `c1ccc2n[nH]nc2c1`, the Potency is reported as “inactive”. In the case of `CCCC(Cl)CCCC(Cl)CCC(Cl)CCC(Cl)CCC(Cl)CCCC(Cl)CCC` (configuration not stated), the Potency is reported as “inactive”. In the case of `COc1ccc(OC)cc1`, the Potency is reported as “inactive”. For `C=C(C)C(=O)OCCCCCCCCCC`, the Potency was “inactive”. In the case of `[O-]/[N+](=N\O)c1ccccc1`, the Potency is reported as “inactive”. For `FC(F)(F)c1cccc(Cl)c1`, the Potency was “inactive”. With `C=C(C)C(=O)OC` the Potency was “inactive”. With `CCOCCO` the Potency was “inactive”. With `O=C(O)c1cc(Cl)cc(Cl)c1` the Potency was “inactive”. With `CC(C)(O)C(=O)O` the Potency was “inactive”. With `Oc1c(Cl)ccc(Cl)c1Cl` the Potency was “inactive”. With `COC(=O)c1ccccc1` the Potency was “inactive”. With `O=C(O)/C=C/C(=O)O` the Potency was “inactive”.

Target: Nuclear receptor subfamily 1 group I member 2 (Rattus norvegicus) (UniProt Q9R1A7)
Sequence (Q9R1A7 whole entry, looked up): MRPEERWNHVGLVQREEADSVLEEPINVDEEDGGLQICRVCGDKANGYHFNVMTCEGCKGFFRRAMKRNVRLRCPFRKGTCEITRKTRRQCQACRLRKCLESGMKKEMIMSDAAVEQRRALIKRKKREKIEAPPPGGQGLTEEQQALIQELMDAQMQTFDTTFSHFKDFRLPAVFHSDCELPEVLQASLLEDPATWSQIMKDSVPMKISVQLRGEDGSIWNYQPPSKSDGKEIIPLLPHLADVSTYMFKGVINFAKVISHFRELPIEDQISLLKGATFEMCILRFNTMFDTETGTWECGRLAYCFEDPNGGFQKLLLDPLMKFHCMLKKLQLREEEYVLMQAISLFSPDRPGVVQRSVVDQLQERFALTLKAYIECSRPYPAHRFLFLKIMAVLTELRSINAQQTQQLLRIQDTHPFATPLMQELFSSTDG
Assay: qHTS assay for small molecule activators of the rat pregnane X receptor (rPXR) signaling pathway (AID 651751)
Settings: rPXR reporter cells, luciferase (One-Glo), 24 h
`N#Cc1ccccc1` gave a max response of -4.02%. For `c1ccc2c(c1)Oc1ccccc1S2`, the max response was -3.68%. With `CC(=O)CCc1ccccc1` the max response was 3.15%. In the case of `Cc1ccc(Cl)cc1`, the max response is reported as -4.31%. In the case of `CCCCCNCCCCC`, the max response is reported as 7.61% and 1.33%. In the case of `Cc1ccc(Br)cc1`, the max response is reported as 10.2%. In the case of `c1ccsc1`, the max response is reported as -1.04%. For `Cc1ccc2oc(=O)ccc2c1`, the max response was 9.5% and 1.03%. `CC(C)=CCl` gave a max response of 3.22%. Work on `Cc1ccco1` yielded a max response of -0.023%. In the case of `CC(=O)CC(C)C`, the max response is reported as -2.17%. `ON=C1CCCCC1` showed a max response of 3.07%. Work on `CC(=O)Nc1ccc(C)cc1` yielded a max response of -0.0412%. In the case of `O=C1CCC(=O)O1`, the max response is reported as -4.75%. `COc1ccc(N)c(C)c1` showed a max response of 7.59%. Compound `C=Cc1ccc(C=C)cc1` has a max response of -2.76%. For `CC(C)=CCC/C(C)=C/C=O`, the max response was -5.36% and -0.0145%. `Cc1cc(C)c(N)cc1C` showed a max response of 3.48%. `CCCCCCCN` showed a max response of -0.183%. `c1ccc2[nH]cnc2c1` showed a max response of 3.1%. Compound `CC(C)C=O` has a max response of 1.58%. For `CCNc1ccccc1`, the max response was -2.55%. `COC(=O)CS` gave a max response of -1.83%. `COC(=O)CCC(=O)OC` showed a max response of 1.71%. `ICCc1ccccc1` showed a max response of -1.67%. In the case of `CC(C=O)Cc1ccc(C(C)(C)C)cc1` (configuration not stated), the max response is reported as 2.84% and 3.47%. In the case of `c1ccc2n[nH]nc2c1`, the max response is reported as -4.36%. In the case of `CCCC(Cl)CCCC(Cl)CCC(Cl)CCC(Cl)CCC(Cl)CCCC(Cl)CCC` (configuration not stated), the max response is reported as 2.04%. `COc1ccc(OC)cc1` showed a max response of 2.22%. `C=C(C)C(=O)OCCCCCCCCCC` gave a max response of 3.26%. `[O-]/[N+](=N\O)c1ccccc1` gave a max response of -1.54%. Work on `FC(F)(F)c1cccc(Cl)c1` yielded a max response of -6.22%. `C=C(C)C(=O)OC` showed a max response of 2.17%. Work on `CCOCCO` yielded a max response of -4.11%. `O=C(O)c1cc(Cl)cc(Cl)c1` showed a max response of -3.46%. In the case of `CC(C)(O)C(=O)O`, the max response is reported as 0.872%. Compound `Oc1c(Cl)ccc(Cl)c1Cl` has a max response of 0.125%. `COC(=O)c1ccccc1` showed a max response of 0.652%. Compound `O=C(O)/C=C/C(=O)O` has a max response of 2.11%.

Tested on: not listed separately
Assay: qHTS assay for small molecule activators of the human pregnane X receptor (PXR) signaling pathway (AID 720659)
Settings: DPX-2 HepG2 CYP3A4-luciferase, 24 h; series mostly up to 92.3 µM
For `N#Cc1ccccc1`, the outcome was “inactive”. With `c1ccc2c(c1)Oc1ccccc1S2` the outcome was “inactive”. With `CC(=O)CCc1ccccc1` the outcome was “inactive”. For `Cc1ccc(Cl)cc1`, the outcome was “inactive”. In the case of `CCCCCNCCCCC`, the outcome is reported as “inactive”. In the case of `Cc1ccc(Br)cc1`, the outcome is reported as “inactive”. In the case of `c1ccsc1`, the outcome is reported as “inactive”. With `Cc1ccc2oc(=O)ccc2c1` the outcome was “inactive”. With `CC(C)=CCl` the outcome was “inactive”. For `Cc1ccco1`, the outcome was “inactive”. In the case of `CC(=O)CC(C)C`, the outcome is reported as “inactive”. With `ON=C1CCCCC1` the outcome was “inactive”. With `CC(=O)Nc1ccc(C)cc1` the outcome was “inactive”. In the case of `O=C1CCC(=O)O1`, the outcome is reported as “inactive”. In the case of `COc1ccc(N)c(C)c1`, the outcome is reported as “inactive”. For `C=Cc1ccc(C=C)cc1`, the outcome was “inactive”. In the case of `CC(C)=CCC/C(C)=C/C=O`, the outcome is reported as “inactive”. With `Cc1cc(C)c(N)cc1C` the outcome was “inactive”. For `CCCCCCCN`, the outcome was “inactive”. With `c1ccc2[nH]cnc2c1` the outcome was “inactive”. In the case of `CC(C)C=O`, the outcome is reported as “inactive”. With `CCNc1ccccc1` the outcome was “inactive”. In the case of `COC(=O)CS`, the outcome is reported as “inactive”. For `COC(=O)CCC(=O)OC`, the outcome was “inactive”. For `ICCc1ccccc1`, the outcome was “inactive”. For `CC(C=O)Cc1ccc(C(C)(C)C)cc1` (configuration not stated), the outcome was “inactive”. For `c1ccc2n[nH]nc2c1`, the outcome was “inactive”. In the case of `CCCC(Cl)CCCC(Cl)CCC(Cl)CCC(Cl)CCC(Cl)CCCC(Cl)CCC` (configuration not stated), the outcome is reported as “inactive”. With `COc1ccc(OC)cc1` the outcome was “inactive”. With `C=C(C)C(=O)OCCCCCCCCCC` the outcome was “inactive”. In the case of `[O-]/[N+](=N\O)c1ccccc1`, the outcome is reported as “inactive”. With `FC(F)(F)c1cccc(Cl)c1` the outcome was “inactive”. In the case of `C=C(C)C(=O)OC`, the outcome is reported as “inactive”. For `CCOCCO`, the outcome was “inactive”. In the case of `O=C(O)c1cc(Cl)cc(Cl)c1`, the outcome is reported as “inactive”. In the case of `CC(C)(O)C(=O)O`, the outcome is reported as “inactive”. In the case of `Oc1c(Cl)ccc(Cl)c1Cl`, the outcome is reported as “inactive”. In the case of `COC(=O)c1ccccc1`, the outcome is reported as “inactive”. For `O=C(O)/C=C/C(=O)O`, the outcome was “inactive”.
